Reference: the supplement of paper PMC8975748
± gives the standard deviation of the averaged measurements.

Assays:
[1] = test system: Saccharomyces cerevisiae BY4741 SeMeCo community; assay: z-score of prototroph abundance vs DMSO median; higher = larger share of this subpopulation than in DMSO controls; conditions: 10 µM; 24 h; SM minimal medium; subpopulation (auxotrophy): Prototroph
Summary of the method: (§1)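 A community of Saccharomyces cerevisiae BY4741 was built from four plasmids that each restored one auxotrophy and encoded a distinct fluorescent protein. Pre-grown overnight to OD600 1.0 and diluted to 0.3, it was dispensed at 70 µl into 384-well plates acoustically predosed with library drugs for a final 10 µM, and grown 24 h in minimal SM medium. Cells were then paraformaldehyde-fixed and imaged by automated confocal microscopy. Thresholds and autofluorescence correction came from single-auxotroph fluorescent strains, and each subpopulation's abundance was scored as a z-score relative to the vehicle-well median.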

[2] = test system: Saccharomyces cerevisiae BY4741 SeMeCo community; assay: z-score of subpopulation abundance vs DMSO median, subpopulation auxotrophic for U; higher = larger share of this subpopulation than in DMSO controls; conditions: 10 µM; 24 h; SM minimal medium; subpopulation (auxotrophy): U
Summary of the method: as §1

[3] = test system: Saccharomyces cerevisiae BY4741 SeMeCo community; assay: z-score of subpopulation abundance vs DMSO median, subpopulation auxotrophic for H; higher = larger share of this subpopulation than in DMSO controls; conditions: 10 µM; 24 h; SM minimal medium; subpopulation (auxotrophy): H
Summary of the method: as §1

[4] = test system: Saccharomyces cerevisiae BY4741 SeMeCo community; assay: z-score of subpopulation abundance vs DMSO median, subpopulation auxotrophic for LU; higher = larger share of this subpopulation than in DMSO controls; conditions: 10 µM; 24 h; SM minimal medium; subpopulation (auxotrophy): LU
Summary of the method: as §1

[5] = test system: Saccharomyces cerevisiae BY4741 SeMeCo community; assay: z-score of subpopulation abundance vs DMSO median, subpopulation auxotrophic for HM; higher = larger share of this subpopulation than in DMSO controls; conditions: 10 µM; 24 h; SM minimal medium; subpopulation (auxotrophy): HM
Summary of the method: as §1

[6] = test system: Saccharomyces cerevisiae BY4741 SeMeCo community; assay: z-score of subpopulation abundance vs DMSO median, subpopulation auxotrophic for HU; higher = larger share of this subpopulation than in DMSO controls; conditions: 10 µM; 24 h; SM minimal medium; subpopulation (auxotrophy): HU
Summary of the method: as §1

[7] = test system: Saccharomyces cerevisiae BY4741 SeMeCo community; assay: z-score of subpopulation abundance vs DMSO median, subpopulation auxotrophic for UM; higher = larger share of this subpopulation than in DMSO controls; conditions: 10 µM; 24 h; SM minimal medium; subpopulation (auxotrophy): UM
Summary of the method: as §1

[8] = test system: Saccharomyces cerevisiae BY4741 SeMeCo community; assay: z-score of subpopulation abundance vs DMSO median, subpopulation auxotrophic for HLU; higher = larger share of this subpopulation than in DMSO controls; conditions: 10 µM; 24 h; SM minimal medium; subpopulation (auxotrophy): HLU
Summary of the method: as §1

[9] = test system: Saccharomyces cerevisiae BY4741 SeMeCo community; assay: z-score of subpopulation abundance vs DMSO median, subpopulation auxotrophic for HLM; higher = larger share of this subpopulation than in DMSO controls; conditions: 10 µM; 24 h; SM minimal medium; subpopulation (auxotrophy): HLM
Summary of the method: as §1

[10] = test system: Saccharomyces cerevisiae BY4741 SeMeCo community; assay: z-score of subpopulation abundance vs DMSO median, subpopulation auxotrophic for HUM; higher = larger share of this subpopulation than in DMSO controls; conditions: 10 µM; 24 h; SM minimal medium; subpopulation (auxotrophy): HUM
Summary of the method: as §1

[11] = test system: Saccharomyces cerevisiae BY4741 SeMeCo community; assay: z-score of subpopulation abundance vs DMSO median, subpopulation auxotrophic for HLUM; higher = larger share of this subpopulation than in DMSO controls; conditions: 10 µM; 24 h; SM minimal medium; subpopulation (auxotrophy): HLUM
Summary of the method: as §1

[12] = test system: Saccharomyces cerevisiae BY4741 SeMeCo community; assay: mean cell size (pixel area) (pixels); higher = larger cells; conditions: 10 µM; 24 h; SM minimal medium
Summary of the method: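 A fluorescent Saccharomyces cerevisiae BY4741 community carrying four plasmids was used, with each plasmid complementing one auxotrophy and bearing a fluorescent marker. An overnight preculture at OD600 = 1.0 was diluted to OD600 = 0.3, and 70 µl went into 384-well plates acoustically predosed with drug (final 10 µM) in SM medium for 24 h. After paraformaldehyde fixation, cells were imaged by automated confocal microscopy and analysed in Harmony, giving the mean cell pixel area per well. Each value is the average of 3 replicates. Same SeMeCo high-content imaging drug screen: Selleck FDA-approved drugs at 10 µM, 24 h in SM medium, 384-well plates, 3 replicates.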

[13] = test system: Saccharomyces cerevisiae BY4741 SeMeCo community; assay: z-score of subpopulation abundance vs DMSO median, subpopulation auxotrophic for L; higher = larger share of this subpopulation than in DMSO controls; conditions: 10 µM; 24 h; SM minimal medium; subpopulation (auxotrophy): L
Summary of the method: as §1

[14] = test system: Saccharomyces cerevisiae BY4741 SeMeCo community; assay: z-score of subpopulation abundance vs DMSO median, subpopulation auxotrophic for LM; higher = larger share of this subpopulation than in DMSO controls; conditions: 10 µM; 24 h; SM minimal medium; subpopulation (auxotrophy): LM
Summary of the method: as §1

[15] = test system: Saccharomyces cerevisiae BY4741 SeMeCo community; assay: z-score of subpopulation abundance vs DMSO median, subpopulation auxotrophic for HL; higher = larger share of this subpopulation than in DMSO controls; conditions: 10 µM; 24 h; SM minimal medium; subpopulation (auxotrophy): HL
Summary of the method: as §1

[16] = test system: Saccharomyces cerevisiae BY4741 SeMeCo community; assay: z-score of subpopulation abundance vs DMSO median, subpopulation auxotrophic for LUM; higher = larger share of this subpopulation than in DMSO controls; conditions: 10 µM; 24 h; SM minimal medium; subpopulation (auxotrophy): LUM
Summary of the method: as §1

Q: What does the source list for `CC(C)c1c(C(=O)Nc2ccccc2)c(-c2ccccc2)c(-c2ccc(F)cc2)n1CC[C@@H](O)C[C@@H](O)CC(=O)O` [Atorvastatin]?
A: z-score of prototroph abundance [1]: -2.62; z-score of subpopulation abundance [2]: 0.32; z-score of subpopulation abundance [3]: 6.46; z-score of subpopulation abundance [4]: 1.58; z-score of subpopulation abundance [5]: 2.44; z-score of subpopulation abundance [6]: 2.62; z-score of subpopulation abundance [7]: 1.48; z-score of subpopulation abundance [8]: 1.73; z-score of subpopulation abundance [9]: 1.21; z-score of subpopulation abundance [10]: 2.1; z-score of subpopulation abundance [11]: 0.49

Q: For `Cn1c(=O)c2c(ncn2CC2OCCO2)n(C)c1=O` [Doxofylline], which mean cell size [12] is on record?
A: Its mean cell size is 12.2 ± 0.51.

Q: What about the “z-score of prototroph abundance” value [1] of the same compound?
A: Its value is 0.31.

Q: And the “z-score of subpopulation abundance” value [13]?
A: The value was 0.55.

Q: What about the “z-score of subpopulation abundance” value [2] of the same compound?
A: The value was -0.22.

Q: And the “z-score of subpopulation abundance” value [3]?
A: The value was -0.27.

Q: What about the “z-score of subpopulation abundance” value [4] of the same compound?
A: Its value is 0.9.

Q: What about the “z-score of subpopulation abundance” value [14] of the same compound?
A: Its value is 0.49.

Q: And the “z-score of subpopulation abundance” value [5]?
A: The value was -0.89.

Q: What about the “z-score of subpopulation abundance” value [6] of the same compound?
A: Its value is -0.64.

Q: What about the “z-score of subpopulation abundance” value [7] of the same compound?
A: Its value is -0.67.

Q: What about the “z-score of subpopulation abundance” value [15] of the same compound?
A: Its value is 0.28.

Q: And the “z-score of subpopulation abundance” value [8]?
A: Its value is -0.64.

Q: What about the “z-score of subpopulation abundance” value [10] of the same compound?
A: The value was -0.34.

Q: What about the “z-score of subpopulation abundance” value [16] of the same compound?
A: Its value is -0.24.

Q: What about the “z-score of subpopulation abundance” value [11] of the same compound?
A: The value was -0.8.

Q: `O=C1c2c(O)ccc(O)c2C(=O)c2c(NCCNCCO)ccc(NCCNCCO)c21` [Mitoxantrone 2HCl] was tested. Which “z-score of prototroph abundance” value [1] did it give?
A: Its value is -2.59.

Q: What about the “z-score of subpopulation abundance” value [13] of the same compound?
A: Its value is 5.53.

Q: And the “z-score of subpopulation abundance” value [2]?
A: The value was -1.69.

Q: What about the “z-score of subpopulation abundance” value [3] of the same compound?
A: Its value is 21.2.

Q: What about the “z-score of subpopulation abundance” value [4] of the same compound?
A: The value was 3.06.

Q: And the “z-score of subpopulation abundance” value [14]?
A: The value was -5.45.

Q: And the “z-score of subpopulation abundance” value [6]?
A: Its value is 26.5.

Q: What about the “z-score of subpopulation abundance” value [7] of the same compound?
A: Its value is -8.31.

Q: What about the “z-score of subpopulation abundance” value [15] of the same compound?
A: The value was 20.9.

Q: What about the “z-score of subpopulation abundance” value [8] of the same compound?
A: The value was 54.8.

Q: And the “z-score of subpopulation abundance” value [9]?
A: Its value is -2.5.

Q: What about the “z-score of subpopulation abundance” value [10] of the same compound?
A: Its value is -6.42.

Q: What about the “z-score of subpopulation abundance” value [16] of the same compound?
A: Its value is -5.01.

Q: What about the “z-score of subpopulation abundance” value [11] of the same compound?
A: Its value is -2.13.

Q: Which results are given for `CN1C(C(=O)Nc2ccccn2)=C(O)c2ccccc2S1(=O)=O` [Piroxicam]?
A: mean cell size [12]: 12.79 ± 0.11; z-score of prototroph abundance [1]: 1.29; z-score of subpopulation abundance [13]: -0.78; z-score of subpopulation abundance [2]: -0.17; z-score of subpopulation abundance [3]: -0.62; z-score of subpopulation abundance [14]: -1.45; z-score of subpopulation abundance [5]: -0.94; z-score of subpopulation abundance [6]: -0.6; z-score of subpopulation abundance [7]: -0.3; z-score of subpopulation abundance [8]: -1.14; z-score of subpopulation abundance [9]: -0.68; z-score of subpopulation abundance [10]: -0.89; z-score of subpopulation abundance [16]: -1.33; z-score of subpopulation abundance [11]: -0.92
